Here are results for 46 molecules from the antibiotic and cytotoxicity screens of Wong et al. (2023).

Out of some 39,000 compounds screened, about 3,300 (8.5%) were called active. Many of the other results were omitted from the sample, so actives are more common in it than they were.

In this experiment the test system is HepG2. As to the kind of experiment: cytotoxicity call (relative viability < 0.9). The note with it: 10 µM.
With `C[C@H](CO)N1C[C@H](C)[C@H](CN(C)C(=O)CCC(F)(F)F)OCc2ccccc2-c2c(n(C)c3ccccc23)C1=O`, the cytotoxicity call was “inactive”. With `C[C@H]1CN([C@@H](C)CO)C(=O)c2cccc(NS(=O)(=O)c3ccccc3)c2O[C@@H]1CN(C)Cc1ccc(Cl)c(Cl)c1`, the cytotoxicity call is “inactive”.

On to `O=c1[nH]c(=O)n([C@H]2C[C@H](O)[C@@H](CO)O2)cc1F`, for which the cytotoxicity call was “inactive”. Regarding `C[C@H](CO)N1C[C@H](C)[C@H](CN(C)C(=O)Nc2ccc(F)cc2)OCCCC[C@H](C)Oc2ccc(NS(=O)(=O)c3ccc(Cl)cc3)cc2C1=O`, the cytotoxicity call is “active”. Regarding `CN1CCN(C(=O)C[C@H]2CC[C@H]3[C@@H](COc4ccc(NC(=O)c5ccc(F)c(F)c5)cc4C(=O)N3C)O2)CC1`, the cytotoxicity call is “inactive”. As to `C[C@@H]1CN([C@@H](C)CO)C(=O)c2c(c3ccccc3n2C)-c2ccccc2CO[C@H]1CN(C)C(=O)Nc1ccccc1`, the cytotoxicity call was “inactive”. As to `CC(C)Cc1ccc([C@@H](C)C(=O)Nc2ccc(Cl)cc2)cc1`, the cytotoxicity call was “active”. Turning to `COc1cccc(-c2ccc3c(c2)O[C@@H](CN(C)Cc2cncnc2)[C@@H](C)CN([C@@H](C)CO)S3(=O)=O)c1`, the cytotoxicity call was “inactive”. The value for `O=C(C[C@H]1C=C[C@@H](NS(=O)(=O)c2ccccc2F)[C@H](CO)O1)NCCCN1CCOCC1` was “inactive”; that for `C[C@H](CO)N1C[C@H](C)[C@@H](CN(C)S(=O)(=O)c2cn(C)cn2)Oc2c(NC(=O)c3nc4ccccc4s3)cccc2C1=O` was “inactive”; that for `CC(=O)OC[C@H]1O[C@@H](NC(N)=O)[C@H](OC(C)=O)[C@@H](OC(C)=O)[C@@H]1OC(C)=O` was “inactive”.

Take `C[C@@H](N)C(=O)OC(C)(C)Cc1ccc(Cl)cc1`: the cytotoxicity call is “inactive”. As to `COc1ccc(NC(=O)N(C)C[C@H]2Oc3ccc(NS(=O)(=O)c4cn(C)cn4)cc3CC(=O)N([C@H](C)CO)C[C@@H]2C)cc1`, the cytotoxicity call is “inactive”. With `Cc1noc(C)c1NC(=O)N(C)C[C@H]1Oc2c(NC(=O)Nc3cccc4ccccc34)cccc2C(=O)N([C@@H](C)CO)C[C@@H]1C`, the cytotoxicity call was “inactive”. The value for `C[C@@H]1CCCCO[C@H](CN(C)S(=O)(=O)c2ccccc2)[C@H](C)CN([C@H](C)CO)C(=O)c2cc(NS(=O)(=O)c3ccc(Cl)cc3)ccc2O1` was “inactive”; that for `CC(C)c1c(O)ccc2c1CCC1C(C)(C)CCCC21C` (stereo unspecified) was “inactive”. `Cc1noc(C)c1NC(=O)N(C)C[C@@H]1OCCCC[C@H](C)Oc2ccc(NC(=O)NC3CCCCC3)cc2C(=O)N([C@@H](C)CO)C[C@@H]1C`: the cytotoxicity call is “inactive”.

With `C[C@@H]1CN([C@H](C)CO)C(=O)c2cccc(NS(=O)(=O)c3cccs3)c2O[C@@H]1CN(C)Cc1ccc(Cl)c(Cl)c1`, the cytotoxicity call is “inactive”. Next, `O=C(C[C@H]1C=C[C@@H](NS(=O)(=O)c2ccccc2)[C@H](CO)O1)NCc1ccncn1`: “inactive”; `C[C@H]1CN([C@@H](C)CO)C(=O)c2cc(/C=C/c3ccccc3)cnc2O[C@@H]1CN(C)C(=O)c1cnccn1`: “inactive”; `C[C@@H]1CN([C@H](C)CO)C(=O)c2cccc(NC(=O)c3cnccn3)c2O[C@@H]1CN(C)S(=O)(=O)c1cccs1`: “inactive”. In the case of `COc1ccc(NC(=O)N(C)C[C@@H]2OCCCC[C@@H](C)Oc3ccc(NS(=O)(=O)c4ccc(C)cc4)cc3C(=O)N([C@H](C)CO)C[C@H]2C)cc1`, the cytotoxicity call is “inactive”. As to `COc1cc(NC(=O)CCN2CCC(OC(=O)Nc3ccccc3-c3ccccc3)CC2)c(Cl)cc1CNC[C@H](O)c1ccc(O)c2nc(O)ccc12`, the cytotoxicity call is “active”. `CN1CCN(C(=O)C[C@H]2CC[C@H]3[C@H](COc4ccc(NC(=O)C5CCOCC5)cc4C(=O)N3C)O2)CC1`: the cytotoxicity call was “inactive”. Take `C[C@H](CO)N1C[C@H](C)[C@H](CN(C)C(=O)Nc2ccc3c(c2)OCO3)Oc2ccc(NS(C)(=O)=O)cc2CC1=O`: the cytotoxicity call is “inactive”.

For `C[C@@H]1CN([C@@H](C)CO)C(=O)c2cccc(NS(=O)(=O)c3ccc(F)cc3)c2O[C@@H]1CN(C)Cc1ccc(Oc2ccccc2)cc1`, the cytotoxicity call is “active”. As to `CCCCCCCCCCCCCCCCOc1nc2ccc(C)cc2c(=O)o1`, the cytotoxicity call was “inactive”.

Regarding `Cc1ccc(S(=O)(=O)N(C)C[C@@H]2OCCCC[C@@H](C)Oc3ccc(NS(=O)(=O)c4ccc(Cl)cc4)cc3C(=O)N([C@H](C)CO)C[C@H]2C)cc1`, the cytotoxicity call is “inactive”.

In the case of `CCOC(=O)[C@H](C(C)=O)[C@H]1CCS(=O)(=O)C1`, the cytotoxicity call is “inactive”.

As to `C[C@H]1CN([C@@H](C)CO)C(=O)c2c(c3ccccc3n2C)-c2ccccc2CO[C@H]1CN(C)C(=O)Nc1ccc(-c2ccccc2)cc1`, the cytotoxicity call was “active”. Consider `CC(C)CC#Cc1ccc2c(c1)O[C@@H](CN(C)S(=O)(=O)c1ccc(F)cc1)[C@H](C)CN([C@H](C)CO)S2(=O)=O`, for which the cytotoxicity call was “inactive”. As to `COc1ccc(CN(C)C[C@@H]2OCCCC[C@H](C)Oc3ccc(NC(=O)Nc4ccc5c(c4)OCO5)cc3C(=O)N([C@@H](C)CO)C[C@H]2C)cc1`, the cytotoxicity call is “inactive”. Turning to `C[C@H]1CCCCO[C@H](CN(C)C(=O)c2ccccc2)[C@@H](C)CN([C@@H](C)CO)C(=O)c2cc(NC(=O)Nc3ccc(C(F)(F)F)cc3)ccc2O1`, the cytotoxicity call is “inactive”.

`C[C@@H]1CN([C@H](C)CO)C(=O)c2cc(NC(=O)c3ccncc3)ccc2O[C@@H]1CN(C)Cc1ccc(Oc2ccccc2)cc1`: the cytotoxicity call was “inactive”. In the case of `CCS(=O)(=O)N1Cc2nccn2C[C@H](Cn2ncccc2=O)C1`, the cytotoxicity call was “inactive”. Consider `Cc1ccc(S(=O)(=O)N(C)C[C@@H]2Oc3ccc(NC(=O)Nc4ccc(C(F)(F)F)cc4)cc3C(=O)N([C@@H](C)CO)C[C@H]2C)cc1`, for which the cytotoxicity call is “active”. The value for `C[C@H](CO)N1C[C@H](C)[C@H](CN(C)C(=O)Nc2cccc3ccccc23)OCCCC[C@H](C)Oc2ccc(NS(=O)(=O)c3ccc(F)cc3)cc2C1=O` was “inactive”; that for `Cn1c(=O)c2c(ncn2CC(=O)Nc2nc3ccccc3[nH]2)n(C)c1=O` was “inactive”. On to `C[C@H](CO)N1C[C@H](C)[C@@H](CN(C)C(=O)Nc2ccc(C(F)(F)F)cc2)OCCCC[C@H](C)Oc2ccc(NS(=O)(=O)c3cccs3)cc2C1=O`, for which the cytotoxicity call was “active”. The value for `Nc1c(C(=O)O)cnc2nc(N3CCOCC3)nn12` was “inactive”. As to `Cn1cnc(S(=O)(=O)N2C[C@@H](O)COC[C@H]3O[C@@H](CC(=O)NCc4cc(F)cc(F)c4)CC[C@@H]32)c1`, the cytotoxicity call is “inactive”.

`C[C@@H]1CN([C@@H](C)CO)C(=O)Cc2cc(NC(=O)Nc3ccc(F)cc3)ccc2O[C@H]1CN(C)Cc1ccc(-c2ccccc2)cc1`: the cytotoxicity call was “active”. For `C[C@@H]1CN([C@@H](C)CO)C(=O)c2cc(NC(=O)Nc3ccc(C(F)(F)F)cc3)ccc2O[C@@H]1CN(C)Cc1ccccc1`, the cytotoxicity call was “active”.

On to `CN1C(=O)c2cc(NC(=O)Nc3ccccc3F)ccc2OC[C@@H]2O[C@H](CC(=O)NCc3ccc(-c4ccccc4)cc3)CC[C@@H]21`, for which the cytotoxicity call is “inactive”. `C[C@@H]1CN([C@@H](C)CO)C(=O)Cc2cc(NC(=O)C3CC3)ccc2O[C@@H]1CN(C)C(=O)Nc1ccccc1`: the cytotoxicity call was “inactive”.

For `C[C@H](CO)N1C[C@H](C)[C@@H](CN(C)S(=O)(=O)c2cn(C)cn2)Oc2ccc(NS(C)(=O)=O)cc2C1=O`, the cytotoxicity call was “inactive”.
